Test results published in PubChem BioAssay.

Test: differential killing of epithelial or mesenchymal cells, primary screen, imaging, PC-3E GFP, TEM4-18 mCherry, co-culture (AID 1345086);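 also: cells exposed to compound for 72 h before imaging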
Settings: imaging cell counts, measured here: epithelial PC-3E GFP cell survival, at 1 µM

Compound | normalised cell number
CC[C@]1(O)CC2CN(CCc3c([nH]c4ccccc34)[C@@](C(=O)OC)(c3cc4c(cc3OC)N(C)[C@H]3[C@@](O)(C(=O)OC)[C@H](OC(C)=O)[C@]5(CC)C=CCN6CC[C@]43[C@@H]65)C2)C1 (stereo not given in full) | 0.16
C[C@]12CCC3c4ccc(O)cc4CCC3C1CCC2=O (stereo not given in full) | 1.03
OC[C@@H](O)[C@@H](O)[C@H](O)[C@@H](O)CO | 1.02
COC(=O)/C=C/C(=O)OC | 0.84
C=CC[C@@H]1/C=C(\C)C[C@H](C)C[C@H](OC)[C@H]2O[C@@](O)(C(=O)C(=O)N3CCCC[C@H]3C(=O)O[C@H](/C(C)=C/[C@@H]3CC[C@@H](O)[C@H](OC)C3)[C@H](C)[C@@H](O)CC1=O)[C@H](C)C[C@@H]2OC | 0.77
O=c1ccn([C@@H]2O[C@H](CO)[C@@H](O)[C@H]2O)c(=O)[nH]1 | 1
CC(=O)OCC(=O)[C@@]1(O)CCC2C3CCC4=CC(=O)C=C[C@]4(C)[C@@]3(Cl)[C@@H](Cl)C[C@@]21C (stereo not given in full) | 1.2
N#C[C@@H]1C[C@@H]2C[C@@H]2N1C(=O)[C@@H](N)C12CC3CC(CC(O)(C3)C1)C2 | 1.31
Cc1coc2c1C(=O)C(=O)c1c-2ccc2c1CCCC2(C)C | 0.67
O=C1c2c(O)cccc2[C@@H](O[C@@H]2O[C@H](CO)[C@H](O)[C@@H](O)[C@H]2O)c2cc(CO)cc(O)c21 | 1.12
COC1=C(OC)C(=O)C(C/C=C(\C)CC/C=C(\C)CC/C=C(\C)CC/C=C(/C)CC/C=C(\C)CC/C=C(\C)CC/C=C(\C)CC/C=C(\C)CC/C=C(\C)CCC=C(C)C)=C(C)C1=O | 0.97
OC(c1cc(C(F)(F)F)nc2c(C(F)(F)F)cccc12)C1CCCCN1 (stereo not given) | 1.16
C[C@H]1COC2=C1C(=O)C(=O)c1c2ccc2c1CCCC2(C)C | 0.98
CCCCS(=N)(=O)CCC(N)C(=O)O (stereo not given) | 0.89
CC[C@@]1(O)C(=O)OCc2c1cc1n(c2=O)Cc2cc3cc(O)ccc3nc2-1 | 0.31
Oc1cc2c(cc1O)C1c3ccc(O)c(O)c3OCC1(O)C2 (stereo not given) | 1.12
Nc1nc(N)c2nc(CNc3ccc(C(=O)NC(CCC(=O)O)C(=O)O)cc3)cnc2n1 (stereo not given) | 1.01
Clc1ccc(CCC(Cn2ccnc2)Sc2c(Cl)cccc2Cl)cc1 (stereo not given) | 1.26
N#CC(c1ccc(Cl)cc1)c1c(Cl)cc(-n2ncc(=O)[nH]c2=O)cc1Cl (stereo not given) | 1.03
Cc1cc(=O)c(C(=O)N[C@@H](C(=O)N[C@@H]2C(=O)N3C(C(=O)O)=C(CSc4nnnn4C)CSC23)c2ccc(O)cc2)c[nH]1 (stereo not given in full) | 1.24

Compound | normalised cell number
COc1ccc2nc3cc(Cl)ccc3c(Nc3cc(CN4CCCC4)c(O)c(CN4CCCC4)c3)c2n1 | 0.83
CC1=C(C(=O)O)N2C(=O)[C@@H](NC(=O)C(N)c3ccccc3)[C@H]2SC1 (stereo not given in full) | 1.06
CC(C)C(C)/C=C/C(C)C1CCC2C3=CC=C4CC(O)CCC4(C)C3CCC21C (stereo not given) | 1
CC1CC2C3CCC4=CC(=O)C=C[C@]4(C)[C@@]3(F)[C@@H](O)C[C@]2(C)[C@@]1(O)C(=O)CO (stereo not given in full) | 1.32
CC(C)(CO)[C@@H](O)C(=O)NCCC(=O)O | 0.63
CN1C(C(=O)Nc2ccccn2)=C(O)c2sc(Cl)cc2S1(=O)=O | 1.13
CC(=O)NC(CS)C(=O)O (stereo not given) | 1.24
CC(NCCc1ccc(O)cc1)C(O)c1ccc(O)cc1 (stereo not given) | 0.9
Cc1cc2nc3c(=O)[nH]c(=O)nc-3n(C[C@@H](O)[C@@H](O)[C@@H](O)COP(=O)(O)O)c2cc1C | 1.03
CC(C)NC[C@H](O)COc1cccc2ccccc12 | 1
CN[C@@H]1[C@H](O[C@H]2[C@H](O[C@@H]3[C@@H](O)[C@H](O)[C@@H](N=C(N)N)[C@H](O)[C@H]3N=C(N)N)O[C@@H](C)[C@]2(O)C=O)O[C@@H](CO)[C@H](O)[C@H]1O | 1.28
CN(C)CC[C@H](c1ccc(Cl)cc1)c1ccccn1 | 0.95
COc1ccc(C2Sc3ccccc3N(CCN(C)C)C(=O)C2OC(C)=O)cc1 (stereo not given) | 0.98
Cc1c(-c2cnccn2)ssc1=S | 0.9
CC(C)=CCC/C(C)=C/CC/C(C)=C/CC/C(C)=C/CC/C(C)=C/CC/C(C)=C/CC/C(C)=C/CC/C(C)=C/CC/C(C)=C/CO | 0.97
Nc1nc(F)nc2c1ncn2[C@@H]1O[C@H](COP(=O)(O)O)[C@@H](O)[C@@H]1O | 0.86
CC1(C)CCC[C@]2(C)[C@H]3CC(=O)O[C@]3(C)CC[C@@H]12 | 1.09
Cc1cc2nc3c(=O)[nH]c(=O)nc-3n(CC(O)C(O)C(O)CO)c2cc1C (stereo not given) | 1.14
N[C@@H](CC(=O)N1CCn2c(nnc2C(F)(F)F)C1)Cc1cc(F)c(F)cc1F | 0.94
NC(=O)c1ncn(C2O[C@H](CO)[C@@H](O)[C@H]2O)c1N (stereo not given in full) | 1.13
